# Data taken from the supplement of paper PMC6555819.
# Tested on: PPARg:RXRa 270nM:90nM, anti-RXR (NR concentration 270 nM, RXRa partner concentration 90 nM)
# Assay: PBM binding z-score (relative to random genomic background probes); higher = stronger binding; sequences stand for … in GC…GCGATTGACAGCGTAGAATGAAGG
# Procedure, shortened: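 Ligand-free nuclear receptor dimers were applied to custom Agilent 4×180K protein-binding microarrays whose double-stranded probes carried direct-repeat seeds, single-nucleotide variants, half-site ablations and random human genomic background sequences in 34-nt variable regions. Incubation lasted 1 h. Binding z-scores were computed against the random background probes from regression-normalized fluorescence.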
row,Sequence,PBM binding z-score
1,ATACCAAGGTGATCGTGAGGTCCTTGATACTAAC,0.0314
2,ACAATGAGGTTATACGTAGATCAGGGAAGAAAGT,1.69
3,AGAACGAGGGCAATGAGGTGATAGCACGGGTGGC,1.46
4,GGAACGAGGGCATTCGAGTTGATAACATGGCGAT,0.636
5,TCGAGTAGGTTACCAATGGGGCATTAAGCTTTCT,1.17
6,CCTACTGGGCCATTCAGAGGTCGTTGATCATATG,1.26
7,GGAATGAGGGCATTCGAGTTGATAGCATGGCGAT,1.52
8,ATATCTAGGTTAAGGGTCATTCAGGTTGGTTCGC,10.3
9,CCTGCTAGGTGAATGGTCAGCTAAAGCAGCTCGC,4.11
10,CGAACGAGGGCATGAGTTGATAGCGAATGCCGAT,1.65
11,TTACCAAGGTGAGCTGTGGTCGTTGATCCAACTC,0.0963
12,CCTATTAGTTGACCATAAGGGCAACCGTAGCTCG,0.487
13,ATCACTAGGTAAAAGTTCAGTGAATCCCGAGGAT,8.67
14,AGAATGAGGTTAAGCTCAGGGAAACAGAATACAT,2.58
15,TAGCCTAGGTCATTAGGCCAGTATAGTACGCATC,3.34
16,AGTCAAAGTACATCTAGGTAACGTAAGATATGCT,0.631
17,CAAACTAGATCAAGAGGTCAAAGTCCGCTTCCCG,4.85
18,GGAACGAGGGCAAAGTTGATAGTATCTGTCGACG,7.32
